The results in this text go back to PubChem BioAssay (NCATS).

Records with an inconclusive call do not appear. A number with no mark means an inactive call. Calls follow the shape of the dose curve; as a rule, active = well fitted activation curve with a large enough effect; inconclusive = small, poorly fitted or top-dose-only effect, or another doubt; inactive = no such curve, though single readings can be large or run the other way.

The assay deals with Rap guanine nucleotide exchange factor 3 (Homo sapiens) (UniProt O95398). Put plainly: Counterscreen qHTS for agonist of cAMP-regulated guanine nucleotide exchange factor 3 (EPAC1) (AID 1645889). Also: % of control where 0% means no effect; nearly all actives have a fitted effect of over 40% in size. Particulars: EPAC1 Rap1B-BODIPY-GDP exchange, fluorescence; series mostly up to 154 µM; activation: at the top concentration. In a few lines: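 Rap1B-BODIPY-GDP 250 nM + GDP 50 uM; cpds 7-pt, final 9.74 nM–152 uM (activator mode) or from 7.32 nM upwards (inhibitor mode); RT; FI 480/540 nm at 5 and 30 min, then ± cAMP, reread.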
Background: A counterscreen serves to expose hits that act by an unwanted route or on another target.
On to `CCOP(=O)(OCC)C(Cc1ccccc1)N=C(c1ccccc1)c1ccccc1` (stereo not given), for which the activation was 12.6% [at 30.8 µM].

In the case of `Cc1cc(Br)cc(Cl)c1OC(=O)c1ccncc1`, the “activation” value is 4.8%.

Regarding `O=C(CCC1N=C2c3ccccc3N=C(SCc3ccc(Cl)cc3)N2C1=O)NCc1cccs1` (stereo not given), the “activation” value is 9.18%.

For `COc1ccc(N=C2SC(C(=O)Nc3ccc(C(=O)O)cc3)CC(=O)N2Cc2cccs2)cc1` (stereo not given), the activation is 7.24% [at 30.8 µM].

As to `C=CCc1cccc(CNc2c(C)cc(C)cc2C)c1O`, the “activation” value was -13.7%.

With `CCOc1cc(-c2c(C#N)c(N)nc3c2CCCC3C)ccc1O` (stereo not given), the “activation” value was 11.7%.

For the compound `COc1ccc(OC)c(N2C(=O)[C@@H]3C(c4ccccc4Cl)=NO[C@@H]3C2=O)c1`, the “activation” value was 5.31%.

With `Cc1nn(CCc2nn[nH]n2)c2nc(-c3ccc(Br)cc3)cc(C(F)(F)F)c12`, the “activation” value is -2.65%.

`O=C(C=Cc1ccccc1)c1c[nH]c2ccccc2c1=O`: the activation was 9.21% [at 30.8 µM].

Turning to `CCOc1ccc(/C=C/C(=O)c2c(O)c3ccccc3oc2=O)cc1`, the “activation” value was 20.4%.

Take `COc1cc(O)c(C=NN2C(=O)CSC2=S)c(OC)c1`: the “activation” value is 22.5%.

On to `Cc1ccc(CN(C(=O)COc2cccc([N+](=O)[O-])c2)c2ccccn2)cc1`, for which the “activation” value was 23.6%.

`N#C/C(=C/c1cccn1-c1cccc(C(=O)O)c1)c1ccc(F)cc1`: the activation is 2.77% [at 30.8 µM].

As to `CCN=C1S/C(=C\c2ccc(-c3cccc(C(=O)O)c3)o2)C(=O)N1CC`, the “activation” value is 9.27%.

In the case of `O=C(Nc1cc(C(F)(F)F)ccc1Cl)c1nc2ccccc2nc1N1CCCCC1`, the “activation” value is 8.84%.

Consider `CC1(Cc2cc(Cl)ccc2C(F)(F)F)C(=O)Nc2cc(F)ccc21` (stereo not given), for which the activation is 12.6% [at 30.8 µM].

For `COC1=CC(=O)C(C2CC(=O)c3c(O)cc(O)cc3O2)=CC1=O` (stereo not given), the activation is 4.79% [at 30.8 µM].

With `O=C(O)C/C(=C\c1cc(Cl)c2c(c1)OCO2)c1nc2ccccc2s1`, the activation was -1.83% [at 30.8 µM].

For `O=C1C=CC(c2ccccc2)(c2ccccc2)CC1`, the activation was 29.7% [at 30.8 µM].

Consider `COc1ccccc1C(=O)Nc1nnc(SCc2cc(=O)c3ccccc3[nH]2)s1`, for which the “activation” value was 19.1%.

On to `CC(C)(C)NC(=O)NC(=O)CN1CCN(S(=O)(=O)c2ccc3c(c2)CCCC3)CC1`, for which the activation was 6.75% [at 30.8 µM].

Turning to `CC(C)CCNc1nc(-c2ccco2)c2c(c1C#N)CCCC2`, the “activation” value is 8.16%.

In the case of `CC1=Nc2ccccc2N=C(NC(=O)/C=C/C(=O)O)C1c1ccccc1` (stereo not given), the “activation” value is 1.7%.

For `CCOC(=O)N(C)c1c(CC)nc2c(OCc3ccc(C(F)(F)F)cc3)cccn12`, the “activation” value is 26.3%.

For `CC(=Cc1ccccc1)C=C1SC(=S)N(CCCC(=O)Nc2ccc(C(=O)O)cc2)C1=O`, the “activation” value was -10.7%.

For the compound `O=C(Cn1ncc(Cl)c(Cl)c1=O)NC(=O)NC1CCCCC1`, the activation was 9.51% [at 30.8 µM].

In the case of `CC(=O)c1sc2nc(-c3ccco3)ccc2c1N`, the “activation” value was 17.5%.

As to `COc1ccc(C(CCN(Cc2ccc(OC)c(OC)c2)C(C)=O)C(C)C)cc1` (stereo not given), the “activation” value was 1.17%.

As to `CCOP(=O)(OCC)C(Cc1ccc(OC)c(OC)c1)N=C(c1ccccc1)c1ccccc1` (stereo not given), the activation was 17.1% [at 30.8 µM].

Take `Cc1onc(-c2c(F)cccc2Cl)c1C(=O)OCc1cnc(Cl)s1`: the “activation” value is 39.3%.

For `Cc1ccc(C)n1-c1ccc(C(=O)/C=C/N(C)C)cc1`, the activation is 0.307% [at 30.8 µM].

In the case of `O=C(COC(=O)c1ccc2c(c1)C(=O)N(Cc1ccncc1)C2=O)Nc1ccccc1[N+](=O)[O-]`, the “activation” value was 9.69%.

On to `CCN(C(=O)c1noc2c1COc1ccc(C)cc1-2)c1cccc(C)c1`, for which the “activation” value was 35.5%.

Turning to `CCOC(=O)N1CCC(Nc2nc3ccccc3n3cnnc23)CC1`, the activation was 4.26% [at 30.8 µM].

Turning to `C[C@@H]1COC(=O)[C@H](NC(=O)OCC2c3ccccc3-c3ccccc32)C/C=C\C[C@@H](CC(=O)N[C@H](CO)Cc2ccccc2)C(=O)N1`, the activation was -0.359% [at 30.8 µM].

With `COc1ccccc1-n1c(C)c(C(=O)O)c2cc(OC)c3ccccc3c21`, the “activation” value is 22.3%.

As to `CCOC(=O)C(C)Sc1nc(-c2ccco2)cc(C(F)(F)F)c1C#N` (stereo not given), the activation was 0.691% [at 30.8 µM].

Take `Cc1ccc(C)c(CSC2=NC(C)(C)Nc3ccccc32)c1`: the “activation” value is 27.4%.

Turning to `C[C@@H]1ON(C)[C@H]2C[C@H]3c4[nH]c5ccc(-c6ccc7c(c6)OCO7)cc5c4CCN3C(=O)[C@@H]12`, the activation was 32% [at 30.8 µM].

Take `O=C(c1ccc2c(c1)CCCC2)N1CCN(c2nc3ccc(F)cc3s2)CC1`: the “activation” value was -20%.
